These results are taken from PubChem BioAssay (NCI).

The structures appear in SMILES notation. Where “and” joins values, the source holds several entries; their conditions need not be identical. Equal values may be shown once. This is part of a sample that, as a whole, favours compounds with a hit. Of some 79,000 tested, about 15% had one in any assay. Where a structure was tested more than once in an assay, its records may differ in their call. Calls of active or inactive are those of the source. Rule as the data show it: active = growth inhibition above about 70%; inactive = the rest.

Assay [1] is described as follows: NCI Yeast Anticancer Drug Screen. Data for the rad50 strain (AID 155).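 Also: 0% = growth of vehicle-only cultures of the same strain.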 The conditions noted are these: S. cerevisiae rad50 strain growth inhibition, stronger effect = higher value. In outline:
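Genetically altered yeast (DNA repair pathway); compound treatment; growth inhibition vs vehicle ctrl.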

Assay [2] in a line: NCI Yeast Anticancer Drug Screen. Data for the mec2-1 strain (AID 157). The conditions noted are these: S. cerevisiae mec2-1 strain, stronger effect = higher value. The method, boiled down:
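Cells of the genetically defined mec2-1 yeast strain are incubated with test compound. Inhibition of growth is calculated against vehicle-treated controls.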

A short description of assay [3]: NCI Yeast Anticancer Drug Screen. Data for the sgs1 mgt1 strain (AID 161).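 Also: 0% = growth of cultures given vehicle only.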 The conditions noted are these: S. cerevisiae sgs1 mgt1 strain, stronger effect = higher value. In outline:
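Read-out: growth inhibition vs vehicle controls. Cells: mutant yeast strain deficient in DNA damage repair.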

Assay [4] is described as follows: NCI Yeast Anticancer Drug Screen. Data for the cln2 rad14 strain (AID 165).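 Also: 0% = growth equal to vehicle treated cultures.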 The conditions noted are these: S. cerevisiae cln2 rad14 strain, stronger effect = higher value. In outline: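 The screen exposed genetically defined yeast (cln2 rad14) to test compounds and scored growth inhibition relative to vehicle-treated controls.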
Assay [5] can be described thus: NCI Yeast Anticancer Drug Screen. Data for the bub3 strain (AID 167). The conditions noted are these: S. cerevisiae bub3 mutant strain, stronger effect = higher value. In outline:
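Yeast carrying a defined mutation is treated with each compound, and growth is compared with that of vehicle-exposed cells to give inhibition.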

The nature of assay [6]: NCI Yeast Anticancer Drug Screen. Data for the mlh1 rad18 strain (AID 175). The conditions noted are these: S. cerevisiae mlh1 rad18 strain growth inhibition, stronger effect = higher value. The method, boiled down: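 Compound-treated yeast growth, normalised to vehicle controls. Strain bears defined DNA repair mutations.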
Setting [7] is: at 5.0 µM (retest, dose inferred, filed as 0.5).
[8] abbreviates: at 50.0 µM (retest, dose inferred, filed as 5.0).

Consider `O=C1C(Cl)=C(Cl)C(Cl)(Cl)C(Cl)=C1Cl`, for which the growth inhibition in assay [1] (setting [7]) was 24% (inactive) and 61% (inactive); in assay [1] (setting [8]), 99% (active); in assay [1] (at 50.0 µM), 60.4% (inactive) and 64.4% (inactive); in assay [2] (setting [7]), 24% (inactive) and 42% (inactive); in assay [2] (setting [8]) it was 100% (active); in assay [2] (at 50.0 µM), 99.2% (active) and 52.9% (inactive). For the same molecule, the growth inhibition in assay [3] (setting [7]) was 18% (inactive) and 69% (inactive); in assay [3] (setting [8]), 99% (active); in assay [3] (at 50.0 µM), 97.7% (active) and 66.2% (inactive); in assay [4] (setting [7]) it was 19% (inactive) and 13% (inactive); in assay [4] (setting [8]), 99% (active) and 98% (active); in assay [4] (at 50.0 µM), 98.7% (active) and -4.55% (inactive). Further, the growth inhibition was 22% (inactive) and 19% (inactive) in assay [5] (setting [7]); 99% (active) and 100% (active) in assay [5] (setting [8]); 98.8% (active) and 55.9% (inactive) in assay [5] (at 50.0 µM); 37% (inactive) and 50% (inactive) in assay [6] (setting [7]); 99% (active) in assay [6] (setting [8]); 98.1% (active) and 70.8% (active) in assay [6] (at 50.0 µM).

Take `O=C1CSC(=S)N1c1ccc(Cl)c(C(F)(F)F)c1`: the growth inhibition in assay [1] (setting [7]) was -1% (inactive); in assay [1] (setting [8]), 36% (inactive); in assay [1] (at 50.0 µM) it was 97.5% (active); in assay [2] (setting [7]), 0% (inactive); in assay [2] (setting [8]) it was 11% (inactive); in assay [2] (at 50.0 µM), 97.7% (active). The growth inhibition in assay [3] (setting [7]) is 6% (inactive); in assay [3] (setting [8]), 97% (active); in assay [3] (at 50.0 µM), 98.9% (active); in assay [4] (setting [7]) it was -4% (inactive); in assay [4] (setting [8]), -10% (inactive); in assay [4] (at 50.0 µM), 58.4% (inactive). For the same molecule, the growth inhibition in assay [5] (setting [7]) was -6% (inactive); in assay [5] (setting [8]), 56% (inactive); in assay [5] (at 50.0 µM) it was 98.5% (active); in assay [6] (setting [7]), 11% (inactive); in assay [6] (setting [8]), 95% (active); in assay [6] (at 50.0 µM), 98.3% (active).

For the molecule `c1ccc(Cc2cc3ccccc3c3ccccc23)cc1`, the growth inhibition is 4% (inactive) in assay [1] (setting [7]); 14% (inactive) in assay [1] (setting [8]); 20.1% (inactive) in assay [1] (at 50.0 µM); 5% (inactive) in assay [2] (setting [7]); 23% (inactive) in assay [2] (setting [8]); 14.9% (inactive) in assay [2] (at 50.0 µM). In addition, the growth inhibition was 2% (inactive) in assay [3] (setting [7]); -3% (inactive) in assay [3] (setting [8]); -6.6% (inactive) in assay [3] (at 50.0 µM); 16% (inactive) in assay [4] (setting [7]); 6% (inactive) in assay [4] (setting [8]); -0.55% (inactive) in assay [4] (at 50.0 µM). In addition, the growth inhibition is 2% (inactive) in assay [5] (setting [7]); 3% (inactive) in assay [5] (setting [8]); 91.3% (active) in assay [5] (at 50.0 µM); 4% (inactive) in assay [6] (setting [7]); -2% (inactive) in assay [6] (setting [8]); 82.5% (active) in assay [6] (at 50.0 µM).

Regarding `CCN1/C(=C/C=C/C=C/c2sc3ccccc3[n+]2CC)Sc2ccccc21`, the growth inhibition is 97% (active) in assay [1] (setting [7]); 25% (inactive) in assay [1] (setting [8]); 56.1% (inactive) and 66.5% (inactive) in assay [1] (at 50.0 µM); 98% (active) in assay [2] (setting [7]); 28% (inactive) in assay [2] (setting [8]); 64.7% (inactive) and 70.8% (active) in assay [2] (at 50.0 µM). Besides, the growth inhibition in assay [3] (setting [7]) is 96% (active); in assay [3] (setting [8]) it was 11% (inactive); in assay [3] (at 50.0 µM), 79.5% (active) and 58.2% (inactive); in assay [4] (setting [7]), 93% (active); in assay [4] (setting [8]), 28% (inactive); in assay [4] (at 50.0 µM) it was 67.7% (inactive) and 65.2% (inactive). For the same molecule, the growth inhibition was 97% (active) in assay [5] (setting [7]); 1% (inactive) in assay [5] (setting [8]); 53.8% (inactive) and 52.5% (inactive) in assay [5] (at 50.0 µM); 96% (active) in assay [6] (setting [7]); 14% (inactive) in assay [6] (setting [8]); 54.5% (inactive) and 43.6% (inactive) in assay [6] (at 50.0 µM).

As to `CC(=O)c1ccc(N)cc1`, the growth inhibition in assay [1] (setting [7]) is 35% (inactive); in assay [1] (setting [8]), 73% (active); in assay [1] (at 50.0 µM), 7.3% (inactive); in assay [2] (setting [7]) it was 50% (inactive); in assay [2] (setting [8]) it was 100% (active); in assay [2] (at 50.0 µM), 15.3% (inactive). In addition, the growth inhibition in assay [3] (setting [7]) is 7% (inactive); in assay [3] (setting [8]), 52% (inactive); in assay [3] (at 50.0 µM), 26.8% (inactive); in assay [4] (setting [7]) it was 12% (inactive); in assay [4] (setting [8]), 39% (inactive); in assay [4] (at 50.0 µM), -1.3% (inactive). The growth inhibition was 30% (inactive) in assay [5] (setting [7]); 99% (active) in assay [5] (setting [8]); -2.8% (inactive) in assay [5] (at 50.0 µM); 62% (inactive) in assay [6] (setting [7]); 96% (active) in assay [6] (setting [8]); 20.1% (inactive) in assay [6] (at 50.0 µM).

Regarding `COc1ccc2cc(C(C)=O)c3ccccc3c2c1`, the growth inhibition in assay [1] (setting [7]) is 11% (inactive); in assay [1] (setting [8]) it was 93% (active); in assay [1] (at 50.0 µM), 94.2% (active); in assay [2] (setting [7]) it was -34% (inactive); in assay [2] (setting [8]), 95% (active); in assay [2] (at 50.0 µM), 86.5% (active). For the same molecule, the growth inhibition is 1% (inactive) in assay [3] (setting [7]); 88% (active) in assay [3] (setting [8]); 96.2% (active) in assay [3] (at 50.0 µM); -2% (inactive) in assay [4] (setting [7]); 77% (active) in assay [4] (setting [8]); -8.2% (inactive) in assay [4] (at 50.0 µM). Moreover, the growth inhibition in assay [5] (setting [7]) is -68% (inactive); in assay [5] (setting [8]) it was 94% (active); in assay [5] (at 50.0 µM) it was 2.7% (inactive); in assay [6] (setting [7]) it was 2% (inactive); in assay [6] (setting [8]), 95% (active); in assay [6] (at 50.0 µM), 97% (active).

`Nc1cc2c(cc1[N+](=O)[O-])[nH]c1c(-c3ccccc3)nccc12`: the growth inhibition in assay [1] (setting [7]) is 9% (inactive); in assay [1] (setting [8]), 97% (active); in assay [1] (at 50.0 µM), 99.2% (active); in assay [2] (setting [7]), -5% (inactive); in assay [2] (setting [8]), 99% (active); in assay [2] (at 50.0 µM), 96.4% (active). In addition, the growth inhibition in assay [3] (setting [7]) was 10% (inactive); in assay [3] (setting [8]) it was 99% (active); in assay [3] (at 50.0 µM), 99.3% (active); in assay [4] (setting [7]) it was 1% (inactive); in assay [4] (setting [8]), 89% (active); in assay [4] (at 50.0 µM), 99.1% (active). For the same molecule, the growth inhibition in assay [5] (setting [7]) is 28% (inactive); in assay [5] (setting [8]), 98% (active); in assay [5] (at 50.0 µM), 99.2% (active); in assay [6] (setting [7]) it was 2% (inactive); in assay [6] (setting [8]), 98% (active); in assay [6] (at 50.0 µM) it was 98.9% (active).
